Bioassay records (PubChem)
RORg inh – blocks mouse ROR gamma transcriptional activity. P51450. Drosophila S2 Gal4-RORgamma UAS-luciferase reporter, 20 h. Potency, µM (doses to about 53.6 µM), without a hit: at the highest dose activity change, negative = inhibition, hits mostly inhibitors. actives 5.4% (n = 310,000); further: potency means the concentration at half of the fitted maximal effect; on the % scale 0 is the no-effect control and ±100 the full control effect; nearly all actives have a fitted effect of over 60% in size
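Luminescence from a UAS-regulated Photinus luciferase reporter in stably transfected Drosophila Schneider cells is measured; decreased signal marks ROR gamma inhibition. Fusion expression is induced by 700 uM copper sulfate for 20 hr.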
Gal4-VP16 FLuc – Gal4-VP16 reporter inhibition counter-screen; actives 3.5% (n = 310,000); Potency, µM (highest dose often 53.6 µM), for the others: at the top dose activity, negative = inhibition, hits mostly inhibitors; Drosophila S2 Gal4-VP16 UAS-luciferase, luminescence, 20 h; AID 2546;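 further: Gal4-VP16 expression switched on by copper sulfate through the metallothionein promoter; potency means the concentration at half of the fitted maximal effect; on the % scale 0 is the no-effect control and ±100 the full control effect; nearly all actives have a fitted effect of over 50% in size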
CtBP-E1A inh – blocks the CtBP interaction with E1A; AlphaScreen GST-E1A/His-CtBP binding, 1536-well; active compounds read low; actives 0.49% (n = 340,000); activity change, % (concentration not given with the values); in the data active means activity change below about -65%; inconclusive means mostly about -30% to -63%; further: on the % scale 0 is the no-effect control and ±100 the full control effect
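Homogeneous bead-based format: GST-tagged E1A captured on glutathione donor beads, His-tagged CtBP on nickel acceptor beads; compounds precede bead addition by 2 h at 37 °C.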
p53 reactivator – restores transcriptional activity of mutant p53 | H1299 p53-A138V BP100-luciferase reporter, luminescence, 24 h | Potency, µM (doses to about 92.2 µM), for inactives: at the highest dose activity change, positive = activation, hits mostly activators | actives 0.063% (n = 320,000) | AID 504706; further: potency means the concentration at half of the fitted maximal effect; % of control where 0% means no effect; nearly all actives have a fitted effect of over 45% in size
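H1299 (p53-null), stable ts p53-A138V + BP100-Luc; 1000 cells/well, Opti-MEM/10% FBS; cpd 4 pt, 1:5; 24 h, 37 deg C, 5% CO2; detection reagent 10 min RT; luminescence.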
Six1-Eya2 blk – blocks human Six1 binding to Eya2. Q15475+O00167. AlphaScreen GST-Six1/His-Eya2 binding, biochemical; active compounds read low. activity change, % (test concentration not listed). actives 0.56% (n = 360,000); in the data active means activity change below about -65%; inconclusive means mostly about -30% to -63%; further: on the % scale 0 is the no-effect control and ±100 the full control effect
Target sequence (O00167 whole entry, looked up): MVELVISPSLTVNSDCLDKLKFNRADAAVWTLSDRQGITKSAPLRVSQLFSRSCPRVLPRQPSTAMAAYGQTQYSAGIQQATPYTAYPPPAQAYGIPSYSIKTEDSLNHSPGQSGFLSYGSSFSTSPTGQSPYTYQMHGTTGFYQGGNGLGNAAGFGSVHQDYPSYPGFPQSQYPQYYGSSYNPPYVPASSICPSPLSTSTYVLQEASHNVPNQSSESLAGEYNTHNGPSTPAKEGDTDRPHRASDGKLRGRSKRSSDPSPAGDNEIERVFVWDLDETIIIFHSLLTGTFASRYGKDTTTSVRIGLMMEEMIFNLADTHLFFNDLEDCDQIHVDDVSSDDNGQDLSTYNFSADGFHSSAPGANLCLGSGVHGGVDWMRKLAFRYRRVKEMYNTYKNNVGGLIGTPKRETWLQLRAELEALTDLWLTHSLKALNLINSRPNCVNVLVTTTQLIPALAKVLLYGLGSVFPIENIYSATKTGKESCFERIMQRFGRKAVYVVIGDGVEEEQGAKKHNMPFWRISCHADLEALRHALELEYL
Target sequence (Q15475 whole entry, looked up): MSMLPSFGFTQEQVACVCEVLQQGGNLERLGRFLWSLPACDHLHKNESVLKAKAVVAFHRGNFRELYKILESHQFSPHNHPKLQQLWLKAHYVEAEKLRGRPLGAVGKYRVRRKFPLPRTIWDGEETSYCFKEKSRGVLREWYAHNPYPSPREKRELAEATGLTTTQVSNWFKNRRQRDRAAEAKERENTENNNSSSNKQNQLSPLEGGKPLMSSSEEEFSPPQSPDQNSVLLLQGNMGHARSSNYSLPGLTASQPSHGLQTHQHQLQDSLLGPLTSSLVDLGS
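Compounds are tested against tagged Six1 and Eya2 proteins bridged by glutathione donor and nickel acceptor beads; after a one-hour incubation at 37 °C without light, AlphaScreen emission is recorded.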
Active calls of the source: *; [ ] = remark or other dose. Rows were chosen to be rich in hits. Some 5.4% of all compounds tested hit in one or more screens of this group. Unless noted, the call rests on the fitted dose curve; in most records, active means well fitted curve in the direction sought with a large enough effect; inconclusive means small, poorly fitted or top-dose-only effect, or another doubt; inactive means no such curve, though single readings can be large; an effect the other way counts as inactive or inconclusive.

Results for Cc1ccc(NC(=S)NC2CCSc3ccccc32)cc1 (stereo not drawn) ?
RORg inh: -102%; Gal4-VP16 FLuc: 5.6µM*; CtBP-E1A inh: -19; p53 reactivator: 8%; Six1-Eya2 blk: -24

How did O=C(N/N=C/C=C\c1ccc([N+](=O)[O-])cc1)c1cccnc1 do in these assays?
RORg inh: 5.6µM*; Gal4-VP16 FLuc: inconclusive; CtBP-E1A inh: -1; p53 reactivator: -1%; Six1-Eya2 blk: 15

Results for CCN(c1ccccc1)S(=O)(=O)c1ccc(C(=O)Nc2ncccc2C)cc1 ?
CtBP-E1A inh: -24; p53 reactivator: -5%; Six1-Eya2 blk: 10

How did S=c1[nH]c2ccccc2n2cccc12 do in these assays?
RORg inh: 0.89µM*; Gal4-VP16 FLuc: 5.6µM*; CtBP-E1A inh: 0; p53 reactivator: -11%; Six1-Eya2 blk: 1

How did O=C(Cc1noc2ccccc12)NNC(=S)Nc1ccc(Cl)cc1 do in these assays?
RORg inh: 11µM*; Gal4-VP16 FLuc: -17%; CtBP-E1A inh: 2; p53 reactivator: -5%; Six1-Eya2 blk: -8

What do the screens show for `O=C(Nc1ncc(Cc2cccc(C(F)(F)F)c2)s1)c1ccc(-c2cccc([N+](=O)[O-])c2)o1`?
RORg inh: 7.1µM*; Gal4-VP16 FLuc: 4.5µM*; CtBP-E1A inh: 0; p53 reactivator: -5%; Six1-Eya2 blk: -8

Results for O=c1[nH]c(SCc2ccccc2)nc2[nH]ncc12 ?
RORg inh: 1%; Gal4-VP16 FLuc: -3%; CtBP-E1A inh: 1; p53 reactivator: -1%; Six1-Eya2 blk: 13

Results for C=C(C)C(O)/C=C/CCCCCCC (stereo not drawn) ?
RORg inh: -2%[10 µM]; Gal4-VP16 FLuc: -8%[10 µM]

What do the screens show for `COc1cc(OC)c2c(c1C(CCN1CCOCC1)c1ccc(N(C)C)cc1)OC(=O)CC2c1ccc(N(C)C)cc1` (stereo not drawn)?
RORg inh: inconclusive; Gal4-VP16 FLuc: -9%; CtBP-E1A inh: inconclusive; p53 reactivator: -4%; Six1-Eya2 blk: -80*

What do the screens show for `COC(=O)C(/C=C/C(C)Cc1cc(Br)cc(OCc2ccccc2)c1OC)OCc1ccccc1` (stereo not drawn)?
RORg inh: 1%[10 µM]; Gal4-VP16 FLuc: -2%[10 µM]

What do the screens show for `COc1cccc2c(SCC(=O)N/N=C/c3ccccc3)cc(C)nc12`?
RORg inh: inconclusive; Gal4-VP16 FLuc: -11%; CtBP-E1A inh: -2; p53 reactivator: 11%; Six1-Eya2 blk: -7

How did CCOC(=O)c1c(C)oc2c1c1c(c3ccccc32)OCN(CCCC(=O)O)C1 do in these assays?
RORg inh: -4%; Gal4-VP16 FLuc: -7%; CtBP-E1A inh: -15; p53 reactivator: 16%; Six1-Eya2 blk: -1

Results for Fc1ccc(-[n+]2nc(Nc3ccccc3)sc2-c2c(Cl)cccc2Cl)cc1 ?
RORg inh: -37%; Gal4-VP16 FLuc: 0%; CtBP-E1A inh: inconclusive; p53 reactivator: 9%; Six1-Eya2 blk: inconclusive

How did COc1cccc(/C=C2/SC(=S)N(CCCC(=O)Nc3ccc(O)cc3)C2=O)c1 do in these assays?
RORg inh: 0.35µM*; Gal4-VP16 FLuc: 0.35µM*; CtBP-E1A inh: inconclusive; p53 reactivator: -43%; Six1-Eya2 blk: -17

What do the screens show for `CCc1nn(C)c(-c2n[nH]c(=S)n2N)c1Cl`?
RORg inh: -37%; Gal4-VP16 FLuc: 0%; CtBP-E1A inh: -2; p53 reactivator: -4%; Six1-Eya2 blk: 6

Results for O=C(O)c1cc(/C=C/c2ccc(N3CCOCC3)cc2)nc2ccccc12 ?
RORg inh: 6.3µM*; Gal4-VP16 FLuc: 5µM*; CtBP-E1A inh: 5; p53 reactivator: -9%; Six1-Eya2 blk: -4

What do the screens show for `Cc1cccc(N2CC(O)(c3cccs3)[N+]3=C2CCCC3)c1C` (stereo not drawn)?
RORg inh: 8%; Gal4-VP16 FLuc: 35µM*; CtBP-E1A inh: 0; p53 reactivator: 5%; Six1-Eya2 blk: 13

Results for CCOc1ccc(CCN2C(=O)C(=O)N([C@@H](CC(C)C)CN3CCC[C@H]3CN3C(=O)C(=O)NC[C@@H]3Cc3ccccc3)C[C@@H]2Cc2ccccc2)cc1 ?
CtBP-E1A inh: -25; Six1-Eya2 blk: 3

What do the screens show for `CC(OC(=O)CCCN=C1NS(=O)(=O)c2ccccc21)C(=O)Nc1ccccc1[N+](=O)[O-]` (stereo not drawn)?
CtBP-E1A inh: -22; p53 reactivator: 2%; Six1-Eya2 blk: -3

Results for COc1ccc(-n2c(=O)c(-c3cccs3)nc3cnc(N4CCNCC4)nc32)cc1 ?
RORg inh: inconclusive; Gal4-VP16 FLuc: 10µM*

Results for CCn1cc(C2=NC(C(C)C)CO2)c2ccccc21 (stereo not drawn) ?
RORg inh: 10µM*; Gal4-VP16 FLuc: inconclusive; CtBP-E1A inh: 8; p53 reactivator: 2%; Six1-Eya2 blk: 7

How did COc1cccc(C(=O)Nc2ccc(C)cc2)c1 do in these assays?
RORg inh: inconclusive; Gal4-VP16 FLuc: inconclusive; CtBP-E1A inh: 7; p53 reactivator: inconclusive; Six1-Eya2 blk: 2

What do the screens show for `CCN(Cc1ccccc1)S(=O)(=O)c1ccc(OC)cc1`?
RORg inh: 122%; Gal4-VP16 FLuc: -28%; CtBP-E1A inh: 19; p53 reactivator: -1%; Six1-Eya2 blk: 21

How did CC(=O)Nc1nc(-c2ccccc2)c(-c2ccccc2)o1 do in these assays?
RORg inh: 13µM*; Gal4-VP16 FLuc: inconclusive; CtBP-E1A inh: 11; p53 reactivator: -5%; Six1-Eya2 blk: -2

How did Nc1nc2ncc(C(=O)c3cc(Cl)cc(Cl)c3O)cc2s1 do in these assays?
RORg inh: -3%; Gal4-VP16 FLuc: 0%; CtBP-E1A inh: -72*; p53 reactivator: 1%; Six1-Eya2 blk: inconclusive

What do the screens show for `S=c1nc[nH]c2c1sc1nc(-c3ccccc3)c3c(c12)CCCC3`?
RORg inh: 16µM*; Gal4-VP16 FLuc: 10µM*; p53 reactivator: 7%; Six1-Eya2 blk: 10

Results for Cc1cnc(NC(=O)c2cc3ccccc3o2)s1 ?
RORg inh: 6.3µM*; Gal4-VP16 FLuc: 13µM*; CtBP-E1A inh: 3; p53 reactivator: -4%; Six1-Eya2 blk: 4

What do the screens show for `CNC(=O)NC(=S)NC(=O)c1ccc(OC)cc1`?
RORg inh: 11µM*; Gal4-VP16 FLuc: -27%; CtBP-E1A inh: 8; p53 reactivator: 2%; Six1-Eya2 blk: -2

What do the screens show for `O=C(Nc1nccs1)c1ccc(Cl)c(S(=O)(=O)N2CCOCC2)c1`?
RORg inh: 16µM*; Gal4-VP16 FLuc: inconclusive; CtBP-E1A inh: -8; p53 reactivator: 17%; Six1-Eya2 blk: -17

How did C/C(=N\NC(=O)c1cc(Br)ccc1O)c1ccccn1 do in these assays?
RORg inh: 0.4µM*; Gal4-VP16 FLuc: 0.28µM*; CtBP-E1A inh: -9; p53 reactivator: 14%; Six1-Eya2 blk: -3

Results for CC(C(=O)Nc1cccc(S(=O)(=O)N2CCOCC2)c1)N1CCN(c2ccc(F)cc2)CC1 (stereo not drawn) ?
RORg inh: inconclusive; Gal4-VP16 FLuc: -5%[10 µM]; CtBP-E1A inh: -7; p53 reactivator: -1%; Six1-Eya2 blk: -2

What do the screens show for `Brc1ccc(-c2cn3nc4c(nc3n2)CCCC4)cc1`?
RORg inh: inconclusive; Gal4-VP16 FLuc: inconclusive; CtBP-E1A inh: 27; p53 reactivator: inconclusive; Six1-Eya2 blk: 14
